# Measurements taken from the supplement of paper PMC6555819.
# System: FXR:RXRa (NR concentration 270 nM, RXRa partner concentration 90 nM)
# Experiment: PBM binding z-score (relative to random genomic background probes); higher = stronger binding; sequences stand for … in GC…GCGATTGACAGCGTAGAATGAAGG
# How it was run: (§1)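 Custom Agilent 4×180K protein-binding microarrays carried double-stranded probes. Their 34-nt variable regions held direct-repeat seeds, single-nucleotide variants, half-site ablations and random human genomic background sequences. Arrays were incubated 1 h with ligand-free nuclear receptor dimers in PBS pH 7.4, 2% milk, 0.02% Triton X-100, 1 mM DTT, 0.2 mg/mL BSA and 0.4 mg/ml salmon testes DNA. Antibodies against each partner (one per run) detected binding, and scanned fluorescence was regression-normalized. Binding z-scores use random background probes as reference.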
row,Sequence,PBM binding z-score
1,CGTCCAAGGTGAAAGGTCAGTGAAGAGATGACGG,4.63
2,ACTAGTTGGTCAACTGAGGTCACACACAATTCGG,4.03
3,TCTCCTAGGTCAACGATGGTCAGCTAATCTGCTA,4.13
4,CAAACTAGGTCACAGAGGTCAAGGTCCGTGCGTA,7.39
5,ACTCTGAGGACAAAGGTCAGAGCTACGCCAGTGA,4.52
6,TCATATAGGTAAACAGATGAAAGTCCGTAAGTTA,1.23
7,GATACAGGGTCAGCTGGAGGCCAGAGTATGGAAA,5.07
8,AGAATGAGGTTATTAAGGTCAGGGAATTGCGGTC,4.55
9,TCGAGAAGGTTACCAATGGGGCATTCAGCTTTCT,0.688
10,TCGAGTAGGTAAGGGGCATTCAGAATGGCGTCGA,-0.106
11,TCTCGGAGGACACGAAGGTCAGATCTTTCCAGAG,1.76
12,ATACCAAGGTGATCGTAAGGTCGTTGATACTAAC,2.06
13,CTACCAAGGTGAACAAGGTCGTTGATTACTATTC,1.47
14,AATACAGGATCATCGTAGGCCAGAGTACGCACAG,-0.0228
15,ATACCACGGTGATCGTGAGGTCGTTGATACTAAC,1.06
16,GCTTGTAGATCAAGGTTAGGAAAGACTAAGCTAA,-0.51
17,CGAACTAGGTCAGACCAGGACAGTGAAGGATGAT,1.62
18,CCGACTGGGGCAAAGGTTACCATTCTCAGTACGA,1.49

# System: LXRa:RXRa (NR concentration 270 nM, RXRa partner concentration 90 nM)
# Experiment: as above
# How it was run: as §1
row,Sequence,PBM binding z-score
1,ATCTCAAGGTAAAGTTCAGTGAAAGATCGATAGA,2.17
2,GCTAGTTGGTTAGTAAAAGGTCACACACCGGTCG,4.33
3,CCTAGTTGGTCAGGAGGTCACTCACCGGATATGA,2.85
4,ACGAGCAGGCCAAGGGTCACTCAAGATTAGTCCG,2.98
5,TGAATGAGGTTATAAGTTCAGGGAACGTTGCAAA,2.69
6,ATTTCTAGGTAAGACTCAGTTCAGTGAAGAACGC,0.946
7,TCTATTAGTTGAAGGGCAACCGCCGAGTCCGTTT,0.871
8,TCTAGCAGGCCGGAGGGTCACTCAAGAGGTACGG,0.705
9,TCTCGGAGGACACGAAAGGTTAGAGCTCGACATC,0.89
10,ATATGTAGGTTACATCCGGGTCAATCAGGCTATG,4.37
11,GATACAGGGTAAAGGCCAGAGTACGCGTATTGAT,-0.0959
12,CCGACTGGGGCATAAGGTTGCCATAAGCCAGCCC,-0.188
13,CCTCGGAGGACAGAAGGTCAGAGCAGTCCGCTTT,1.7
14,ACTATTAGGTGAGACGAGGGCAACCGATAGGTTG,0.503
15,CGAACTAGGTCACGAAAGGTCAAAGTCGAATGAC,8.18
16,CCTTACAGGTCACTCCAGGTTATAGCATCGGAGT,7.41
17,AGAATGAGGTTACCAAAGATCAGGGGAACGCTTG,6
18,GCATTTAGGTAATACAAGGTGAAAGTCCGATTGT,1.54
19,TTACCAAGGTGAGCTGAGGTCATTGATCCAACTC,4.36
20,AGAATGAGGATATTAAGATCAGGGAATTGCGGTC,-0.424

row,Sequence,PBM binding z-score
1,ACTGTTAGTTGACTTAGGGCAACCGATACGACGC,0.575
2,ATCTCTAGGTAACCATGTTCAGTGAATGCCGAAC,0.321
3,CGTCCAAGGTGAAAGGTCAGTGAAGAGATGACGG,4.11
4,ACTAGTTGGTCAACTGAGGTCACACACAATTCGG,4.75
5,TCTCCTAGGTCAACGATGGTCAGCTAATCTGCTA,3.59
6,CAAACTAGGTCACAGAGGTCAAGGTCCGTGCGTA,6.46
7,ACTCTGAGGACAAAGGTCAGAGCTACGCCAGTGA,4.08
8,TCATATAGGTAAACAGATGAAAGTCCGTAAGTTA,0.739
9,GATACAGGGTCAGCTGGAGGCCAGAGTATGGAAA,2.76
10,AGAATGAGGTTATTAAGGTCAGGGAATTGCGGTC,4.8
11,TCGAGAAGGTTACCAATGGGGCATTCAGCTTTCT,2.9
12,TCGAGTAGGTAAGGGGCATTCAGAATGGCGTCGA,-0.02
13,TCTCGGAGGACACGAAGGTCAGATCTTTCCAGAG,1.41
14,ATACCAAGGTGATCGTAAGGTCGTTGATACTAAC,1.46
15,CTACCAAGGTGAACAAGGTCGTTGATTACTATTC,1.38
16,AATACAGGATCATCGTAGGCCAGAGTACGCACAG,0.0727
17,ATACCACGGTGATCGTGAGGTCGTTGATACTAAC,0.834
18,GCTTGTAGATCAAGGTTAGGAAAGACTAAGCTAA,-0.347
19,CGAACTAGGTCAGACCAGGACAGTGAAGGATGAT,1.04
20,CCGACTGGGGCAAAGGTTACCATTCTCAGTACGA,1.29
